From the supplement of paper PMC10338343 come the findings set out here.

± gives the standard deviation. A value given as a limit tells only on which side of the number the result lay.

For this assay, the system named is EfPiwi piRISC loaded with L1MC piRNA (26 nt). Briefly: pre-steady-state target cleavage rate (min^-1); auxiliary factor: 500 nM Ephydatia muelleri Gtsf1; guide: L1MC piRNA 5'p-UAACUAAAUACUAUGCAAGCUGUAGG; MIWI and MILI are mouse PIWI proteins and EfPiwi is from a freshwater sponge; tags in brackets are library labels; higher = faster piRNA-guided slicing of the target. Put shortly: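 A burst-and-steady-state fit was used to obtain the pre-steady-state cleavage rate. The input data were sequencing reads of uncleaved targets, normalised to depth and to weakly complementary targets, from a […] transcribed, DNA-blocked target RNA library mixed with 1 nM active affinity-purified piRISC holding one synthetic guide, with or without 500 nM GTSF1 partner protein, in HEPES–potassium acetate buffer at 33 °C for 0–8 or 0–960 min. Three trials were pooled and k3 was capped at 0.0001 min^-1.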
As for UCCUGGAUCAGCUUGCACAGUAUUUAGUUA, the “pre-steady-state target cleavage rate” value was 0.0672 ± 0.016. As for UCCUGGAUCAGCUUGCAUAGUAAUUAGAAA, the figure is 0.00582 ± 0.0028; as for UCCUGGAACACGAUGCAUAGUAUUUACAAA, 0.00408 ± 0.0037; as for UCCUGGAAGUCCUUGCAUAGUAUUUAGAAA, 0.00315 ± 0.0023. As to UCCUGGAUGUCGAACGUAUCUAUUUUCUUA, the “pre-steady-state target cleavage rate” value was less than 0.0001.

Consider UCCUCCUACAGCUUGGAUAGUAUUUACUUA, for which the “pre-steady-state target cleavage rate” value was 0.00254 ± 0.0019.

UCCUCCUACAGCUUGCAUAGUAAUUAGAAA: the “pre-steady-state target cleavage rate” value was 0.00474 ± 0.0026. For UCCUGGAACAGCUUGCAUAGAAUUUUGUUA, the “pre-steady-state target cleavage rate” value amounted to 0.00229 ± 0.0021. On to UCCUGGAUCAGCUUGACAUAGUAUUUAGUUA, for which the “pre-steady-state target cleavage rate” value came out at 0.014 ± 0.0043. As for UCCUCCUACAGCUUGCAUUGUAAUUAGUUA, the figure is 0.00753 ± 0.0034; as for UCCUGGUACACCUUGCAUAGUAUUUAGUAA, 0.00351 ± 0.0028. Then UCCUGCUACAGCUUCCAAAGUAUUUAGUUA, with 0.00321 ± 0.0019; and UCCUGGAUGAGCCUGCAUAGUAUUUAGUUA, with 0.032 ± 0.011; and UCCUGGAUGUCGAACGUUAGUAUUAAGUAA, with less than 0.0001. As to UCCUCCUACAGCUUGCAUAGUAUUAUGUAA, the “pre-steady-state target cleavage rate” value amounted to 0.00434 ± 0.0026. As for UCCUGGAUGUCGAACGAUACUAUUUUGUUA, the figure is less than 0.0001; as for UCCUGGAUGAGCUUGCAUAGUAUUUUCUAA, 0.00391 ± 0.0026; as for UCCUGGAUGUGCUCUGCAUAGUAUUUAGUUA, 0.00925 ± 0.0031. As for UCCUGGAUGAGCUUGGAUAGUAUUUAGAAA, the figure is 0.00463 ± 0.0034. As for UCCUGCAACAGGUUGCAUAGUAUUUAGUUA, the figure is 0.018 ± 0.0035; as for UCCUGGAUGUCGAAGCUUAGUAUUUACUUA, less than 0.0001; as for UCCUGGAUCAGCUUGCAAAGUAUUUAGAUA, 0.00558 ± 0.0029. Take UCCUGGUACAGCUUCCAUAGUAUUUAGUAA: the “pre-steady-state target cleavage rate” value amounted to 0.00378 ± 0.0022. As for UCCUCCUACAGCUUGCAUAGUGAUUUAGUUA, the figure is 0.00415 ± 0.0025; as for UCCUGCUUCAGCUUGCAUAGUAUUUAGUAA, 0.00811 ± 0.0033. Then UCCUGGAUGUGCUUGCAUAGUAUUUACUAA, with 0.146 ± 0.073; and UCCUGGAUGUGCUUAGCAUAGUAUUUAGUUA, with 0.00497 ± 0.0028; and UCCUGGAUGUCGAACGUUAGUAAAAAGUUA, with less than 0.0001. As for UCCUCCUAGAGCUUGCAUAGUAUUUACUUA, the figure is 0.00356 ± 0.0033; as for UCCUGGAUGAGCGUUGCAUAGUAUUUAGUUA, 0.00582 ± 0.0034. With UCCUGGAUGUCGAACGUAAGUAUUUAGUGA, the “pre-steady-state target cleavage rate” value was less than 0.0001. Then UCCUGCUACUGCUUGCAUAGUAUUUAGAAA, with 0.00545 ± 0.0023; and UCCUGGUACAGCUUGCAGAGUAUUUAGUUA, with 0.00371 ± 0.0027; and UCCUGGAUCAGCCUGCAUAGUAUUUAGUUA, with 0.0209 ± 0.006.

UCCUGGAUCAGCUUGCAUAGUAUAUAGUAA: the “pre-steady-state target cleavage rate” value was 0.00291 ± 0.0023. Then UCCUGCUACAGCUUGCAUAGUAUAUAGAUA, with 0.00352 ± 0.0017. As for UCCUCCUACAGCUUGCAUAGUUUUAGUUA, the figure is 0.00276 ± 0.0023. With UCCUGCUACAGCUUGCAUAGUUAUUAGUUA, the “pre-steady-state target cleavage rate” value turned out to be 0.00354 ± 0.0022. Then UCCUGGUACAGCUAGCAUAGUAUUUUGUUA, with 0.00396 ± 0.0023.

Take UCCUCCAACAGCUUGCAUAGUAUUUACAAA: the “pre-steady-state target cleavage rate” value was determined as 0.00355 ± 0.0024.
